Sampled rows, rich in hits. Any-hit rate of the full collection: about 1.8%.
Mito fusion yeast: blocks mitochondrial division or promotes mitochondrial fusion; S. cerevisiae fusion-defective mutant growth rescue, CellTiterGlo 48 h; Potency, µM (series often up to 46.1 µM), inactives show top-dose growth rescue (activation), actives largely listed as activators; actives 0.23% (n = 320,000); further: potency means the concentration at half of the fitted maximal effect; % of control where 0% means no effect; nearly all actives have a fitted effect of over 45% in size
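S. cerevisiae fusion-defective temperature-sensitive mutants (e.g. fzo1-1, mgm1-5) grown 48 h at 37C in YPEG (ethanol/glycerol non-fermentable) medium with 23 nl compound per well; growth rescue read as CellTiterGlo luminescence.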
Glioma ERSR ind: ER stress response induction in glioma. AID 602332. Potency, µM, for the others: top-dose activation, usual class: activators. U87-MG GRP78 promoter luciferase reporter, 16 h. actives 0.02% (n = 420,000); further: potency means the concentration at half of the fitted maximal effect; series mostly up to about 76 µM; % of control where 0% means no effect; nearly all actives have a fitted effect of over 35% in size
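Stably transfected U87-MG glioma cells carrying a GRP78-based luciferase sensor; 16 h compound incubation. Luminescence end-point read 10 min after Bright-Glo addition at room temperature.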
ClpP mod: qHTS Assay for Activators of ClpP; purified B. subtilis ClpP, FRET peptide cleavage, 20 min; Potency, µM (highest dose often 57.5 µM), inactives show top-dose activity change, negative = active; actives 1.9% (n = 340,000); active means well fitted falling curve with a large enough effect; inconclusive means small, poorly fitted or top-dose-only effect; inactive means no such curve, though single readings can be large or run the other way; further: potency means the concentration at half of the fitted maximal effect; the source files actives as falling curves though it sought activators and does not explain the sign; nearly all actives have a fitted effect of over 65% in size
Target sequence (P80244 whole entry, looked up): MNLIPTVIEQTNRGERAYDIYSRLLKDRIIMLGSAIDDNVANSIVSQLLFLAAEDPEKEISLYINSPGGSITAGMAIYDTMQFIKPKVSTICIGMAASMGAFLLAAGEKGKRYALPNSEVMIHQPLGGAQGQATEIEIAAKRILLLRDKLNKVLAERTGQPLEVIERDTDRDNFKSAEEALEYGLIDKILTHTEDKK
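ClpP 10 microg/mL final, pH 8 Tris/KCl buffer with BSA, glycerol, Tween-20; compound pinned in; FRET-FV substrate; RT 20 min; Ex320/Em430; ΔFRET vs ADEP 5.8 microM, DMSO, no enzyme.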
A-T KAP1 phos: potential ataxia-telangiectasia treatments restoring KAP-1 phosphorylation. Potency, µM (top dose mostly 57.5 µM), for the others: at the highest dose activation, actives largely listed as activators. F2112 A-T fibroblasts, KAP-1 phosphorylation AlphaLISA; neocarzinostatin DNA damage 30 min before lysis. AID 485349. actives 0.19% (n = 320,000); further: potency means the concentration at half of the fitted maximal effect; % of control where 0% means no effect; nearly all actives have a fitted effect of over 45% in size
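hTERT-immortalized A-T patient fibroblasts (F2112), 500 cells/well in OPTI-MEM, 1% FBS, got compounds for 60 min, then NCS for 30 min at 37C. Lysates were then assayed for phospho-KAP-1 by AlphaLISA (anti-pKAP1 donor, anti-KAP1 acceptor beads), 6 hr at 25C.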
TCR act: activates T cell receptor signaling | primary human leukocytes, anti-CD3, IL-2 HTRF, 48 h | Potency, µM (titrated, usually from 9.22 µM), inactives show at the top dose activation of IL-2 secretion, most hits filed as activators | 330,000 tested, under 10 active | AID 504894; further: % of control where 0% means no effect
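Compounds are tested in HTS on primary human leukocytes co-incubated with a-CD3 beads for 48 hr. IL-2 output is measured by time-resolved FRET.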
MBNL1-CUG inh: inhibitors of human MBNL1 binding to CUG repeat RNA; Q9NR56; TR-FRET MBNL1-His/biotin-(CUG)12 binding, 665/545 ratio; Potency, µM (doses to about 57.5 µM), for inactives: at the highest dose activity change, negative = inhibition, actives largely listed as inhibitors; actives 0.036% (n = 280,000); AID 2675; active means well fitted inhibition curve with a large enough effect in the signal ratio, with a control signal flat, not every such curve was filed as active; inconclusive means small, poorly fitted or top-dose-only effect, or effect the other way, or a change in a side signal; inactive means no such curve, though single readings can be large or run the other way; the % refers to the signal ratio; further: potency means the concentration at half of the fitted maximal effect; on the % scale 0 is the no-effect control and ±100 the full control effect
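Ratiometric TR-FRET (665 over 545 nm, excitation 340 nm) tracks disruption of MBNL1-His/biotin-(CUG)12 complex after 60 min at room temperature, with compounds at 92 nM to 58 uM final.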
Active calls of the source: *; ? = inconclusive; / = no result shown; [ ] = another dose, or the depositor's remark. Unless noted, the call rests on the fitted dose curve; in most records, active means well fitted curve in the direction sought with a large enough effect; inconclusive means small, poorly fitted or top-dose-only effect, or another doubt; inactive means no such curve, though single readings can be large; an effect the other way counts as inactive or inconclusive.

SMILES	Mito fusion yeast	Glioma ERSR ind	ClpP mod	A-T KAP1 phos	TCR act	MBNL1-CUG inh
Cc1cc(C)n2ncc(C(=O)NCCc3ccccc3)c2n1	23%	0%	28µM*	/	-6%	0%
COc1cc(NC(=O)CSCc2cnn(-c3ccccc3)c2-n2cccc2)cc(OC)c1	?	-3%	-1%	1%	-4%[46.1 µM]	2%
COc1ccc(CN2[C@@H](CC(=O)O)c3ccc(/C=C/C(=O)O)cc3S2(=O)=O)cc1	/	-4%	0%	/	/	/
O=C(CSc1nc2nc(-c3cccs3)cc(C(F)(F)F)c2c(=O)[nH]1)C(F)(F)F	27%	3%	4%	2%	1%	?
COC(=O)c1cc(C(=O)OCC(=O)Nc2ccccc2OC(F)F)cc([N+](=O)[O-])c1	4%	-2%	28µM*	7%	-1%[46.1 µM]	?
CC1=NN(c2ccc(C)c(C)c2)C(=O)/C1=C\C=C\c1ccc([N+](=O)[O-])o1	-4%	-7%	0%	32µM*	0%	/
Cc1cc(C)n(-c2n[nH]c(=O)c3ccccc23)n1	5%	0%	-1%	18µM*	2%	3%
CCCc1c(C)nc2ccc(OC)cc2c1SCCC(=O)O	-2%	-5%	13µM*	2%	-3%	/
O=C1CC2(CCN(C(=O)c3ccc(Br)cc3)CC2)Oc2ccccc21	4%	-2%	32µM*	4%	5%	/
O=C(NN1CCCC1)NS(=O)(=O)c1ccc(Cl)cc1	/	-4%	/	/	/	/
CC(C)CCN1C(=O)c2ccc(C(=O)NCc3ccccn3)cc2C1=O	6%	-3%	32µM*	3%	2%	/
Cc1nc([N+](=O)[O-])cn1CC(O)c1ccc2c(c1)OCO2 (stereo unspecified)	/	-4%	-1%	/	/	/
O=[N+]([O-])c1cccc(S(=O)(=O)NCCNS(=O)(=O)c2cccc([N+](=O)[O-])c2)c1	/	-5%	/	/	/	/
Cc1ccc(NC(=O)Nc2ccc(F)c(Cl)c2)cc1	8%	1%	/	1%	4%	0%
O=[N+]([O-])c1ccc(Cl)c(-c2ccc(/C=N/c3c(-c4ccco4)nc4ccccn34)o2)c1	-8%	-4%	1%	-6%	-5%	?
COc1cccc(C2(CC(=O)N3CCCCC3CO)CC(=O)N(C)C2=O)c1 (stereo unspecified)	/	-1%	/	/	/	/
CCCc1c(C(=O)N/N=C(\C)c2cc(C)sc2C)nnn1-c1nonc1N	/	-3%	2%	/	/	/
NC(=S)N/N=C/c1ccc2c(c1)OCCO2	0%	5%	-1%	-1%	2%	/
NC(=S)NS(=O)(=O)c1ccc(N)cc1	/	-5%	/	/	/	/
O=C(Nc1nc2ccc(SC(F)F)cc2s1)c1ccc(NS(=O)(=O)c2ccc(F)c(F)c2)cc1	4%	-6%	32µM*	-6%	3%[46.1 µM]	-2%
Cc1c(Br)c([N+](=O)[O-])nn1CC(=O)NCc1ccco1	-3%	-4%	35µM*	10%	-3%[46.1 µM]	?
CCn1nc(C)c(/C=N/NC(=O)Cn2cncn2)c1C	-8%	-9%	/	3.2µM*	-21%	-4%
CCc1ccc(-c2nc(SCC(=O)NCC3CCCO3)c(-c3ccc(C)cc3)[nH]2)cc1 (stereo unspecified)	/	-2%	32µM*	/	/	/
CCn1cc(C(=O)OCC(=O)N2C(C)CCCC2C)c(=O)c2ccc(C)nc21 (stereo unspecified)	-2%	-4%	16µM*	?	-6%	1%
O=C1CN(CC(=O)N2CCOCC2)c2ccccc2O1	-16%	/	/	28µM*	/	?
Cc1cccc(NC(=O)C2CCN(S(=O)(=O)c3c(C)c(C)cc(C)c3C)CC2)n1	20µM*	-3%	1%	-4%	-6%	/
CCCCn1c(=O)[nH]c(=O)c2c1nc(-c1ccncc1)n2CCOC	-3%	-2%	?	0%	2%	0%

Screens deposited in PubChem by National Center for Advancing Translational Sciences (NCATS).
